Screening results as filed in PubChem.
This excerpt belongs to a sample that is enriched for hits.
Tb PYK inh: blocks Trypanosoma brucei pyruvate kinase; 0.12% of 410,000 active; Potency, µM (highest dose often 76.8 µM), usual class: inhibitors; Q57TT1; AID 624173; TbPYK enzyme, Kinase-Glo Plus ATP luminescence, 45 min; note: nearly all actives have a fitted effect of over 50% in size
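In this concentration-response screen, enzyme-free wells defined baseline while DMSO plates tracked drift. Each reaction combined TbPYK, substrate, compound and 130 uM ADP for 45 min at room temperature. Kinase-Glo Plus luminescence gave the signal.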
LmPK inhibitor: inhibitors of Leishmania mexicana pyruvate kinase. Q27686. purified LmPK, Kinase-Glo ATP luminescence, 1 h. Potency, µM (series often up to 57.5 µM), actives largely listed as inhibitors. 0.37% of 290,000 active. AID 1721
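0.1 nM LmPK, 0.5 mM PEP, 0.1 mM ADP; 50 mM imidazole pH 7.2, 7 mM MgCl2, 50 mM KCl; 1 h RT. Kinase-Glo luminescence readout, normalized to no-enzyme (full inhibition) and uninhibited wells.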
RE007 growth inh: less growth of the S. pombe RE007 Vpr strain. S. pombe RE007 Vpr strain, BacTiter-Glo ATP luminescence, 24 h. Potency, µM (doses to about 92.2 µM), hits mostly inhibitors. 0.21% of 360,000 active. AID 651644; active = well fitted falling curve with a large enough effect; inconclusive = small, poorly fitted or top-dose-only effect; inactive = no such curve, though single readings can be large or run the other way; note: nearly all actives have a fitted effect of over 50% in size
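Fission yeast RE007 carrying one integrated HIV-1 vpr copy, seeded at OD 0.01 in PMG+AL medium with 23 nL pinned compound. Grown 24 h at 30 degrees; viability read by BacTiter-Glo luminescence after 5 min.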
Shiga toxin inh: blocks Shiga toxin action in Vero cells | inhibition, % at 38.7 µM | AID 2315 | Vero cells, Shiga toxin protein synthesis inhibition reporter | 9.2% of 290,000 active; in the data active = inhibition mostly above about 28%, no sharp cut-off; inactive = mostly below about 43%
FBPA Giardia inh: inhibitors of Giardia lamblia fructose-1,6-bisphosphate aldolase; A8B2U2; purified Giardia FBPA; Potency, µM (highest dose often 59.6 µM), most hits filed as inhibitors; 0.71% of 290,000 active; AID 2451; note: nearly all actives have a fitted effect of over 55% in size
Target sequence (A8B2U2 whole entry, looked up): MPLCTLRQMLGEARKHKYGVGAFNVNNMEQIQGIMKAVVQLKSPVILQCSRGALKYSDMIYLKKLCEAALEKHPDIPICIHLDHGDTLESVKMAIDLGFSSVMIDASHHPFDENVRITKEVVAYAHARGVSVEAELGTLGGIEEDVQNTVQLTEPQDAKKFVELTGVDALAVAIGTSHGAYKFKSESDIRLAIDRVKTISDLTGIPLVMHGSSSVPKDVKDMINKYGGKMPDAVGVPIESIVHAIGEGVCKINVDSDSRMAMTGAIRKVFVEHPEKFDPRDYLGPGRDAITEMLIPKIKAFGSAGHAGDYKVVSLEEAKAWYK
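Giardia FBPA (40 nM reagent) was preincubated 10 min at RT with compound (up to 57.5 uM final), then substrate plus GAPDH/TPI/NAD/arsenate coupling system with diaphorase/resazurin was added; resorufin fluorescence (525/598 nm) was read after 20 min.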
CHX counter: affects cycloheximide protein synthesis inhibition readout, counter-screen; cell reporter, cycloheximide protein synthesis inhibition counterscreen; 12% of 300,000 active; max response, %; in the data active = max response mostly above about 13%, no sharp cut-off; inactive = mostly below about 14%; note: read at 38.3 µM for the half of the compounds with a filed dose
Each line names hits and unclear results; the compound was inactive in the other large screens. Unless noted, calls come from the whole dose curve; as a rule, active = well fitted curve in the direction sought with a large enough effect; inconclusive = small, poorly fitted or top-dose-only effect, or another doubt; inactive = no such curve, though single readings can be large; an effect the other way counts as inactive or inconclusive.

O=C(NN=Cc1cccc2ccccc12)C(=O)NN=Cc1cccc2ccccc12	none (no result: LmPK inhibitor, Shiga toxin inh, FBPA Giardia inh, CHX counter)
O=C(CSc1ccc2nnc(CCNC(=O)c3ccccc3)n2n1)Nc1ccccc1	none
CC(Cl)c1cc(-c2ncc(C(F)(F)F)cc2Cl)no1 (stereo not given)	Shiga toxin inh 84, CHX counter 23
COc1ccc(C(=O)c2coc3c2C(=O)C(=O)c2ccccc2-3)cc1	RE007 growth inh 40µM, Shiga toxin inh 76, FBPA Giardia inh 7.1µM, CHX counter 33
CCOC(=O)c1ccc2c(c1)N(CC(=O)N(C)c1ccccc1)C(=O)c1ccccc1S2	none (no result: LmPK inhibitor, RE007 growth inh, Shiga toxin inh, FBPA Giardia inh, CHX counter)
Cc1ccc(NC(=S)Nc2cccc3cnccc23)c(C)c1	FBPA Giardia inh inconclusive
COc1cc(CN(C(=O)c2ccccc2F)C2CCS(=O)(=O)C2)cc(OC)c1OC (stereo not given)	none (no result: LmPK inhibitor, RE007 growth inh, Shiga toxin inh, FBPA Giardia inh, CHX counter)
CCc1cc(C(=O)Nc2ccc(OC)nc2)sc1C	RE007 growth inh inconclusive (no result: LmPK inhibitor, Shiga toxin inh, FBPA Giardia inh, CHX counter)
COc1cc(/C=N/n2cc(-c3ccccc3)[nH]c2=S)cc(OC)c1O	Tb PYK inh 1.1µM, LmPK inhibitor 2.5µM, CHX counter 62
CC(C)c1ccc2[nH]c3c(c2c1)[C@@H]1CCN2C(=O)CCC[C@H](C3)[C@H]12	Shiga toxin inh 35, CHX counter 22
Cc1ccc(SCc2nc(N)nc(Nc3ccccc3C)n2)cc1C	none
O=C(N/N=C/c1c[nH]c2ccccc12)c1ccc2c(c1)OCCO2	Shiga toxin inh 94, CHX counter 55
O=C(Nc1cccc(-c2nnc(-c3ccco3)o2)c1)c1ccccc1	none
CCOc1cccc(C2C(C(=O)c3ccco3)=C(O)C(=O)N2Cc2ccncc2)c1 (stereo not given)	FBPA Giardia inh inconclusive, CHX counter 16.9
CCCCN(CCCNC(=O)c1cc(Nc2ccc(OC)c(OC)c2)nc2ccccc12)Cc1ccccc1	none (no result: LmPK inhibitor, RE007 growth inh, Shiga toxin inh, FBPA Giardia inh, CHX counter)
N#Cc1ccc(C(=O)Nc2ccc3ccccc3c2)cc1	Shiga toxin inh 102.6, CHX counter 25.9
COc1ccc(Oc2ccc(C(F)(F)F)cc2N)cc1	Shiga toxin inh 55.9, CHX counter 28.9
Cc1ccc2nc(NC(=O)CCCC(=O)O)sc2c1	none
CCOCC(=O)Nc1cccc(OC)c1	CHX counter 15.5
Cc1ccc2sc3ccc(NC(=O)c4ccccc4Cl)cc3c(=O)c2c1	Shiga toxin inh 43, CHX counter 35
Cc1ccc(CNC(=O)CN2C(=O)CCc3cc(S(=O)(=O)N4CCCCC4)ccc32)cc1	none (no result: LmPK inhibitor, RE007 growth inh, Shiga toxin inh, FBPA Giardia inh, CHX counter)
CCOC(=O)CN1C(=O)N(c2ccc(C)c(C)c2)S(=O)(=O)c2ccccc21	none (no result: LmPK inhibitor, RE007 growth inh, Shiga toxin inh, FBPA Giardia inh, CHX counter)
Nc1nc(-c2ccccc2)cc(N2CCCCC2)n1	none
Cc1nc(Nc2ccccc2)c2nc(-c3ccccc3)n(CCCN3CCCCC3C)c2n1 (stereo not given)	none (no result: Tb PYK inh, LmPK inhibitor, RE007 growth inh, Shiga toxin inh, CHX counter)
c1cncc(Nc2nc(-c3cccs3)cs2)c1	Tb PYK inh inconclusive, Shiga toxin inh 103, CHX counter 63
c1ccc(-c2cn3nc(-c4ccccc4)sc3n2)cc1	none (no result: LmPK inhibitor, Shiga toxin inh, FBPA Giardia inh, CHX counter)
COc1ccc(/C=C/C(=O)Oc2cccc(/C=N/NC(=O)c3cccc(F)c3)c2)cc1	Shiga toxin inh 129, CHX counter 95
CSc1ccccc1OCc1cc(C(=O)N2CCN(c3ncccn3)CC2)no1	none (no result: FBPA Giardia inh)
CCOc1ccc(NC(=O)CCS(=O)(=O)c2ccc3nc(C)sc3c2)cc1	none (no result: LmPK inhibitor, RE007 growth inh, Shiga toxin inh, FBPA Giardia inh, CHX counter)
O=C(NC(=S)Nc1ccccc1Cl)c1ccco1	Shiga toxin inh 89.7, CHX counter 44.2
C=CCSc1nc2ccccc2n1S(=O)(=O)c1ccc(C)cc1	FBPA Giardia inh inconclusive, CHX counter 21
Cc1ccc(Nc2nc(-c3ccccc3)cs2)nc1	CHX counter 27.0
COCCn1c(C)cc(C(=O)COC(=O)c2n[nH]c3ccccc23)c1C	LmPK inhibitor inconclusive, CHX counter 11.4
CCc1ccc2c(COC(=O)C3CC(=O)N(CCc4ccccc4)C3)cc(=O)oc2c1 (stereo not given)	none (no result: LmPK inhibitor, Shiga toxin inh, FBPA Giardia inh, CHX counter)
C=CCn1c(C)cc(C(=O)CSc2n[nH]c(N)n2)c1C	CHX counter 28
CCOc1cc(C(=O)Nc2ccc3oc(-c4ccc(CC)cc4)nc3c2)cc(OCC)c1OCC	none (no result: LmPK inhibitor, RE007 growth inh, Shiga toxin inh, FBPA Giardia inh, CHX counter)
CC1Cc2cc(S(=O)(=O)NCc3ccccc3)ccc2N1C(=O)C1CC1 (stereo not given)	CHX counter 26
CCOC(=O)CCN1C(=O)[C@H]2[C@H]3[C@H](O)[C@H](O)C/C(=N/OC/C=C(\C)CCC=C(C)C)[C@H]3CC[C@@H]2C1=O	none (no result: Tb PYK inh, LmPK inhibitor, RE007 growth inh, Shiga toxin inh, CHX counter)
